Outcome and AC50 data for four compounds are collected here from PubChem BioAssay (EPA / NIEHS).

What all share (conditions): mRNA level, 48 h; actives raise or lower the signal
Read-out in assay [1]: DNA damage-inducible transcript 3 (DDIT3), DDIT3 (gene 1649)
The experiment in a line: LTEA_HepaRG_DDIT3: Life Technologies and Expression Analysis (LTEA) Assay for DNA damage-inducible transcript 3 (DDIT3) using HepaRG (AID 2283488). Put shortly: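 qRT-PCR readout (Fluidigm TaqMan), housekeeping-normalized to ACTB, GAPDH, POLR2A. HepaRG cells, 48 h exposure, 8-point half-log series from 100 uM in 0.5% DMSO, duplicates. Gain or loss of signal fitted against DMSO baseline.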

Read-out in assay [2]: Pro-epidermal growth factor (Homo sapiens) (UniProt P01133)
The experiment in a line: LTEA_HepaRG_EGF: Life Technologies and Expression Analysis (LTEA) Assay for Epidermal growth factor (EGF) using HepaRG (AID 2283489). Put shortly: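 HepaRG cells (~100,000/well, 48 h pre-culture) exposed in duplicate for 48 h in serum-free induction medium to 8 half-log concentrations up to 100 uM in 0.5% DMSO. EGF mRNA by qRT-PCR, normalized to ACTB/GAPDH/POLR2A; bidirectional fit versus DMSO.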

Read-out in assay [3]: Early growth response protein 1 (EGR1) transcription factor, EGR1 (gene 1958)
Description: LTEA_HepaRG_EGR1: Life Technologies and Expression Analysis (LTEA) Assay for Early growth response protein 1 (EGR1) transcription factor using HepaRG (AID 2283490). The essentials:
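EGR1 transcript levels quantified by qRT-PCR (Fluidigm arrays) against three housekeeping genes after 48 h chemical exposure of HepaRG cells. Eight-point half-log series topping at 100 uM, 0.5% DMSO vehicle, analyzed for gain or loss.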

Read-out in assay [4]: Ezrin (EZR), EZR (gene 7430)
The experiment in a line: LTEA_HepaRG_EZR: Life Technologies and Expression Analysis (LTEA) Assay for Ezrin (EZR) using HepaRG (AID 2283491). Put shortly:
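Gain or loss of EZR mRNA is scored relative to 0.5% DMSO in human HepaRG cultures treated 48 h with test chemicals in duplicate, eight half-log concentrations from 100 uM.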

Read-out in assay [5]: CYP3A5 (gene 1577)
Description: LTEA_HepaRG_CYP3A5: Life Technologies and Expression Analysis (LTEA) Assay for CYP3A5 using HepaRG (AID 2283493). The essentials:
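qRT-PCR read-out: CYP3A5 transcript in HepaRG lysates, housekeeping-normalized (ACTB/GAPDH/POLR2A), fitted bidirectionally against 0.5% DMSO baseline. Exposure 48 h, eight half-log concentrations up to 100 uM, duplicates.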

Read-out in assay [6]: Fatty Acid-Binding Protein 1 (FABP1), FABP1 (gene 2168)
Description: LTEA_HepaRG_FABP1: Life Technologies and Expression Analysis (LTEA) Assay for Fatty Acid-Binding Protein 1 (FABP1) using HepaRG (AID 2283494). The essentials:
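FABP1 expression by TaqMan qRT-PCR, normalised to three housekeeping genes, in HepaRG cells after 48 h chemical treatment. Eight-point half-log series topping at 100 uM in 0.5% DMSO, duplicates; gain or loss fitted relative to vehicle.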

Read-out in assay [7]: Cytochrome P450 4A22 (Homo sapiens) (UniProt Q5TCH4)
The experiment in a line: LTEA_HepaRG_CYP4A22: Life Technologies and Expression Analysis (LTEA) Assay for Cytochrome P450 4A22 (CYP4A22) using HepaRG (AID 2283495). The essentials: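 Differentiated HepaRG cells in serum-free induction medium exposed 48 h in duplicate to eight half-log concentrations up to 100 uM in 0.5% DMSO. CYP4A22 mRNA quantified by TaqMan qRT-PCR, normalized to ACTB, GAPDH and POLR2A; bidirectional fit versus DMSO.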

Read-out in assay [8]: Cytochrome P450 7A1 (Homo sapiens) (UniProt P22680)
Description: LTEA_HepaRG_CYP7A1: Life Technologies and Expression Analysis (LTEA) Assay for Cytochrome P450 7A1 (CYP7A1) using HepaRG (AID 2283496). Put shortly:
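Using 0.5% DMSO as vehicle and baseline, chemicals were tested in duplicate over an 8-point range from 100 uM on HepaRG cells for 48 h; qRT-PCR signals were normalised to ACTB, GAPDH and POLR2A.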

Read-out in assay [9]: Glutathione S-Transferase (GSTA2), GSTA2 (gene 2939)
Description: LTEA_HepaRG_GSTA2: Life Technologies and Expression Analysis (LTEA) Assay for Glutathione S-Transferase (GSTA2) using HepaRG (AID 2283497). Put shortly:
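GSTA2 transcript levels came from Fluidigm TaqMan qRT-PCR normalized to three housekeeping genes, fitted in both directions against DMSO. HepaRG cultures received chemicals for 48 h in serum-free induction medium (0.5% DMSO), 8 half-log concentrations up to 100 uM, duplicate.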

Read-out in assay [10]: Glutamate-cysteine ligase catalytic (GCLC), GCLC (gene 2729)
The experiment in a line: LTEA_HepaRG_GCLC: Life Technologies and Expression Analysis (LTEA) Assay for Glutamate-cysteine ligase catalytic (GCLC) using HepaRG (AID 2283498). The essentials: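 Expression by TaqMan qRT-PCR, normalized to three housekeeping genes (ACTB, GAPDH, POLR2A), with up- or down-regulation fitted against DMSO. HepaRG cells dosed in duplicate for 48 h with 8 half-log concentrations up to 100 uM, vehicle 0.5% DMSO.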

Read-out in assay [11]: growth arrest and DNA damage 45 (GADD45G), GADD45G (gene 10912)
The experiment in a line: LTEA_HepaRG_GADD45G: Life Technologies and Expression Analysis (LTEA) Assay for growth arrest and DNA damage 45 (GADD45G) using HepaRG (AID 2283499). The essentials:
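Differentiated human HepaRG cells, 48 h post-plating, exposed 48 h in serum-free induction medium to 8 half-log concentrations (top 100 uM, 0.5% DMSO) in duplicate. GADD45G mRNA measured by Fluidigm TaqMan qRT-PCR, normalized to ACTB, GAPDH, POLR2A; bidirectional fit versus DMSO.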

Read-out in assay [12]: Glutamate-cysteine ligase regulatory (GCLM), GCLM (gene 2730)
Description: LTEA_HepaRG_GCLM: Life Technologies and Expression Analysis (LTEA) Assay for Glutamate-cysteine ligase regulatory (GCLM) using HepaRG (AID 2283500). Put shortly:
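HepaRG, 48 h dosing, 100 uM top, half-log x8, 0.5% DMSO vehicle. Readout: GCLM mRNA by TaqMan qRT-PCR, housekeeping-normalized (ACTB/GAPDH/POLR2A). Curves fit bidirectionally vs DMSO baseline.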

Read-out in assay [13]: Hypoxia-inducible factor 1-alpha (Homo sapiens) (UniProt Q16665)
The experiment in a line: LTEA_HepaRG_HIF1A: Life Technologies and Expression Analysis (LTEA) Assay for Hypoxia-inducible factor 1 (HIF1A) Trancription factor using HepaRG (AID 2283503). Put shortly: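 Gain- or loss-of-signal HIF1A mRNA changes are fitted against a DMSO baseline. HepaRG cultures receive eight concentrations, highest 100 uM, for 48 h in serum-free induction medium with 0.5% DMSO.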

Read-out in assay [14]: 3-Hydroxy-3-Methylglutaryl-CoA Synthase 2 (HMGCS2), HMGCS2 (gene 3158)
Description: LTEA_HepaRG_HMGCS2: Life Technologies and Expression Analysis (LTEA) Assay for 3-Hydroxy-3-Methylglutaryl-CoA Synthase 2 (HMGCS2) using HepaRG (AID 2283504). Put shortly: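 Human HepaRG cells in serum-free induction medium were exposed in duplicate for 48 h to 8-point half-log series from 100 uM top in 0.5% DMSO. HMGCS2 mRNA measured by TaqMan qRT-PCR, normalised to ACTB, GAPDH, POLR2A; bidirectional fit versus DMSO.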

Read-out in assay [15]: HGF (gene 3082)
Description: LTEA_HepaRG_HGF: Life Technologies and Expression Analysis (LTEA) Assay for Hepatocyte Growth Facto (HGF) using HepaRG (AID 2283505). The essentials:
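Differentiated HepaRG cells in serum-free induction medium exposed 48 h in duplicate, 8 half-log concentrations from 100 uM in 0.5% DMSO. HGF mRNA by qRT-PCR, normalised to ACTB, GAPDH, POLR2A; bidirectional fitting.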

Read-out in assay [16]: Insulin Like Growth Factor 1 (IGF1), IGF1 (gene 3479)
Description: LTEA_HepaRG_IGF1: Life Technologies and Expression Analysis (LTEA) Assay for Insulin Like Growth Factor 1 (IGF1) using HepaRG (AID 2283506). Put shortly: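 qRT-PCR readout of IGF1 mRNA, normalized to three housekeeping genes, after 48 h chemical exposure of HepaRG cells. Concentrations: 8-point half-log series, top 100 uM, 0.5% DMSO vehicle. Gain or loss fitted against DMSO baseline.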

Read-out in assay [17]: Intercellular Adhesion Molecule 1 (ICAM1), ICAM1 (gene 3383)
The experiment in a line: LTEA_HepaRG_ICAM1: Life Technologies and Expression Analysis (LTEA) Assay for Intercellular Adhesion Molecule 1 (ICAM1) using HepaRG (AID 2283507). Put shortly: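 Differentiated human HepaRG cells in serum-free induction medium exposed 48 h in duplicate to 8 half-log concentrations (top 100 uM, 0.5% DMSO). ICAM1 mRNA quantified by TaqMan qRT-PCR, normalized to ACTB, GAPDH and POLR2A; bidirectional fitting versus DMSO.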

Read-out in assay [18]: Heat shock 70 kDa protein 1 (HSPA1A), gene 3303
The experiment in a line: LTEA_HepaRG_HSPA1A: Life Technologies and Expression Analysis (LTEA) Assay for Heat shock 70 kDa protein 1 (HSPA1A) using HepaRG (AID 2283502). The essentials:
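HepaRG, 48 h exposure, 8-pt half-log CRC from 100 uM in 0.5% DMSO, duplicates. Readout: TaqMan qRT-PCR of HSPA1A mRNA, housekeeping-normalized (ACTB/GAPDH/POLR2A). Bidirectional fit vs 0.5% DMSO baseline.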

Read-out in assay [19]: Cytochrome P450 3A7 (Homo sapiens) (UniProt P24462)
The experiment in a line: LTEA_HepaRG_CYP3A7: Life Technologies and Expression Analysis (LTEA) Assay for CYP3A7 using HepaRG (AID 2283492). The essentials:
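Differentiated HepaRG cells in serum-free induction medium exposed 48 h in duplicate to 8-point half-log series from 100 uM top in 0.5% DMSO. CYP3A7 mRNA by qRT-PCR, normalized to ACTB/GAPDH/POLR2A, bidirectional fit versus DMSO.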

Activity calls are given as the source filed them. How the source made its calls: active means hit-call score of the fitted dose curve at least 0.9, where 1 is the maximum; inactive means score below 0.9.

Chain of Hypoxia-inducible factor 1-alpha (Homo sapiens) (Q16665 whole entry, looked up): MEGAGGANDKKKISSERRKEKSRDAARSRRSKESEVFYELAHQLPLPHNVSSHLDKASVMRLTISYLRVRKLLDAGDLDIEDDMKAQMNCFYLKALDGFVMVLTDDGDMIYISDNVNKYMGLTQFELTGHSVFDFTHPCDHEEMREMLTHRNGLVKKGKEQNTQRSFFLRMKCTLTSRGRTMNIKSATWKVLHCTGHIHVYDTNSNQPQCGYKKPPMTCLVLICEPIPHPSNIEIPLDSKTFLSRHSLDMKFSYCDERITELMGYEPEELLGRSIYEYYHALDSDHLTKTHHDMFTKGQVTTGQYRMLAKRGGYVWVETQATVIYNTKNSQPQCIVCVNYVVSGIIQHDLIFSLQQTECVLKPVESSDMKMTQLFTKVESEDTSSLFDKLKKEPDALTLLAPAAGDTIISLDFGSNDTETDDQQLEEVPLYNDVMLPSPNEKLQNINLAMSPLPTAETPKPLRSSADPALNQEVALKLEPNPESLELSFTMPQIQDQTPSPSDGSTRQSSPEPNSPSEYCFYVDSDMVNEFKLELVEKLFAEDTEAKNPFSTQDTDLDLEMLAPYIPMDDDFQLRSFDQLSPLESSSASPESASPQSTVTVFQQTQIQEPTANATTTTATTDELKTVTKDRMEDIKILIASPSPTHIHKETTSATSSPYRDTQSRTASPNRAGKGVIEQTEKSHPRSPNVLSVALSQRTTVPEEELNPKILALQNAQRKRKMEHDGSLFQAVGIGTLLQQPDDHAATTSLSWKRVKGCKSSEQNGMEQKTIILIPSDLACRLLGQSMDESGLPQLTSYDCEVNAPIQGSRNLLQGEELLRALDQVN
Chain of Cytochrome P450 3A7 (Homo sapiens) (P24462 whole entry, looked up): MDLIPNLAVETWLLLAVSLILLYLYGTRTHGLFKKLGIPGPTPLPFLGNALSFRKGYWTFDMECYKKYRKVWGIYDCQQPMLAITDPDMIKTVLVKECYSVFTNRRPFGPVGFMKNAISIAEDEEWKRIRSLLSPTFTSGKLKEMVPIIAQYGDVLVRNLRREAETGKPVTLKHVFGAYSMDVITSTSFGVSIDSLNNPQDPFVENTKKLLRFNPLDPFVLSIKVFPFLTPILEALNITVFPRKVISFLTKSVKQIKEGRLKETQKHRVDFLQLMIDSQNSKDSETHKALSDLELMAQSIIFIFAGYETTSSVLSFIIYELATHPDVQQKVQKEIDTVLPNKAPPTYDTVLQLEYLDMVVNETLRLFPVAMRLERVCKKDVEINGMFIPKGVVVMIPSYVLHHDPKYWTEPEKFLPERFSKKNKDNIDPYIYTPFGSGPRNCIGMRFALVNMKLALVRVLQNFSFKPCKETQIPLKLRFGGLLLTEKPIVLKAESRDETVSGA

Regarding `CN1COCN(Cc2cnc(Cl)s2)C1=N[N+](=O)[O-]`, the compound was called inactive in assay [1], in assay [2], in assay [3], in assay [4], in [5] and in assay [6]. For the same compound, the compound was classed as inactive in [7], in [8], in assay [9], in [10], in [11] and in [12]. Further, the call in [13], in assay [14], in assay [15], in [16] and in assay [17] was inactive.

For the compound `COP(=O)(OC)OC(Br)C(Cl)(Cl)Br` (configuration not stated), the call in [1], in assay [2], in assay [3], in assay [4], in [5] and in [6] was inactive. Moreover, the result in [7], in assay [8], in [9], in assay [10], in assay [11] and in [12] was inactive. In addition, the result in [18], in [13], in assay [14], in [15] and in [17] was inactive.

`O=[N+]([O-])c1cc(C(F)(F)F)c(Cl)c([N+](=O)[O-])c1Nc1ncc(C(F)(F)F)cc1Cl`: the result in [1], in assay [2], in assay [4], in assay [11], in assay [12] and in assay [15] was inactive. Moreover, the outcome in assay [17] was inactive. Further, the AC50 (in general, the midpoint of the concentration-response curve, whichever way the signal moves) in [3] is 90.7 µM (active); in assay [19], 23.1 µM (active); in assay [5] it was 66.7 µM (active); in assay [6], 16.4 µM (active); in assay [7], 23.1 µM (active); in assay [8], 23 µM (active). Further, the AC50 in [9] was 24.9 µM (active); in assay [10], 69.3 µM (active); in [13], 31.9 µM (active); in [14], 36.5 µM (active).

On to `CCc1cccc(CC)c1N(COC)C(=O)CCl`, for which the compound was called inactive in [1], in assay [2], in assay [3], in [4], in assay [19] and in [5]. The compound was classed as inactive in assay [6], in assay [7], in assay [9], in assay [10], in [11] and in [13]. Further, the outcome in assay [14], in assay [15], in [16] and in assay [17] was inactive.
